Several values for one entry are separate records, joined by “and”; a condition that tells them apart may be missing. Equal entries are not always repeated.
What was measured:
[1] = molecular target: Tyrosine-protein kinase CSK (Homo sapiens) (UniProt P41240); conditions: at 1 µM;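 further: each value is an averaged inhibition reading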
[2] = molecular target: T1, Discoidin domain-containing receptor 2 (Homo sapiens) (UniProt Q16832); conditions: at 0.1 µM
T1 sequence (whole entry): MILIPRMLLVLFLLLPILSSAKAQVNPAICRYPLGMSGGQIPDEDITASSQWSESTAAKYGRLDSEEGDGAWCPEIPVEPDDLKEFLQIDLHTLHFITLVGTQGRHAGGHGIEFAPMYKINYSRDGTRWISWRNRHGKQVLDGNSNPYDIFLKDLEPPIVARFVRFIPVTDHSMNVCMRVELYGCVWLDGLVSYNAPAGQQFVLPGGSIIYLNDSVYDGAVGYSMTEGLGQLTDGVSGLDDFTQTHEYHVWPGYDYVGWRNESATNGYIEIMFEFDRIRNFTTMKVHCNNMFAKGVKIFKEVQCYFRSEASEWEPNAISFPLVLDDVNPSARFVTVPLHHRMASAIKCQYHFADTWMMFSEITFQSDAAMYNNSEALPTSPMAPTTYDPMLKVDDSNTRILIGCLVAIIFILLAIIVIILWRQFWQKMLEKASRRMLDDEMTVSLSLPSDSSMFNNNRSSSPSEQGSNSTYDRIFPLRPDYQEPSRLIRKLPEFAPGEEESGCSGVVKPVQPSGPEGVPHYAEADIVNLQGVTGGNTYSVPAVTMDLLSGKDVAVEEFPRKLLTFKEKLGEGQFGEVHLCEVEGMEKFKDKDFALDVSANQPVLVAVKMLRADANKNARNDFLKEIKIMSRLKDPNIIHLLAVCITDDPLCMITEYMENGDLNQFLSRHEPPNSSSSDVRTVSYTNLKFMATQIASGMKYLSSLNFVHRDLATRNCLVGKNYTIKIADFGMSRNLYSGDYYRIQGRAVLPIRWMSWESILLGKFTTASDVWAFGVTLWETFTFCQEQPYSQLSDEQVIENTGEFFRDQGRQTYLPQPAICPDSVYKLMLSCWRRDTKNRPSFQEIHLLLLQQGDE

[3] = molecular target: T1, Discoidin domain-containing receptor 2 (Homo sapiens); conditions: at 1 µM
[4] = molecular target: Epidermal growth factor receptor (Homo sapiens) (UniProt P00533); conditions: at 0.1 µM
Epidermal growth factor receptor (Homo sapiens), sequence (P00533 whole entry): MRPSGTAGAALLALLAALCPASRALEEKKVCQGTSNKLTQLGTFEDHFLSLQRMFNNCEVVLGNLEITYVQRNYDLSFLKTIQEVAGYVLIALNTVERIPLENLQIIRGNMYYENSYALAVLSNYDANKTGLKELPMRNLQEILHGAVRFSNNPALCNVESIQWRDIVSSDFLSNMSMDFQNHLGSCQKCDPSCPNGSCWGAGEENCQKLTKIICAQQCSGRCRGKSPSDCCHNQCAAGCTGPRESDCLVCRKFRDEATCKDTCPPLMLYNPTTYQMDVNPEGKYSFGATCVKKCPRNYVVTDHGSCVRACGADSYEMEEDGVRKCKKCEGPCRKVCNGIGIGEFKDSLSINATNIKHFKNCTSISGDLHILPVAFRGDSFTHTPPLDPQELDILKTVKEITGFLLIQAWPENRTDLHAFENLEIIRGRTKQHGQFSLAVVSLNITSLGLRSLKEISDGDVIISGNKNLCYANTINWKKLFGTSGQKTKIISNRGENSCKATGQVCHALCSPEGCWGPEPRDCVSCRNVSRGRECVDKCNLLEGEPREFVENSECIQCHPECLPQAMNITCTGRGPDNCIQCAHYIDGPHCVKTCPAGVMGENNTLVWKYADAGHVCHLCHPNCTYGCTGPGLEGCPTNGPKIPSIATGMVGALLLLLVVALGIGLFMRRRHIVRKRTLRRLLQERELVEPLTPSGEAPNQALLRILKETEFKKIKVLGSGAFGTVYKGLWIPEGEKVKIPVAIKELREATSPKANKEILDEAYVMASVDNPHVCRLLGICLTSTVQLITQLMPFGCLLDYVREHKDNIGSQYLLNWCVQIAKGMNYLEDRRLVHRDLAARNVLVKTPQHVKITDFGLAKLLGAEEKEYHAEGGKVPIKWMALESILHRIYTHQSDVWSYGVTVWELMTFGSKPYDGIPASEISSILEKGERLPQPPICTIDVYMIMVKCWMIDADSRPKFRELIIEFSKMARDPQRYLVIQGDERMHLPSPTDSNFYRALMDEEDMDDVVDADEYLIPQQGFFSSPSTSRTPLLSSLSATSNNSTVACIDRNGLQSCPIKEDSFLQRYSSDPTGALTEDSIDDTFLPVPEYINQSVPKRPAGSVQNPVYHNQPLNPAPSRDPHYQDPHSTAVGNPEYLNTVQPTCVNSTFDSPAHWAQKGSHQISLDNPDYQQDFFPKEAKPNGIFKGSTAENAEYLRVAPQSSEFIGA

[5] = molecular target: Epidermal growth factor receptor (Homo sapiens) (UniProt P00533); conditions: at 1 µM
[6] = test system: Epidermal growth factor receptor (Homo sapiens), P00533 [L858R]; conditions: at 0.1 µM
Epidermal growth factor receptor (Homo sapiens), P00533 [L858R], sequence (P00533 whole entry L858R): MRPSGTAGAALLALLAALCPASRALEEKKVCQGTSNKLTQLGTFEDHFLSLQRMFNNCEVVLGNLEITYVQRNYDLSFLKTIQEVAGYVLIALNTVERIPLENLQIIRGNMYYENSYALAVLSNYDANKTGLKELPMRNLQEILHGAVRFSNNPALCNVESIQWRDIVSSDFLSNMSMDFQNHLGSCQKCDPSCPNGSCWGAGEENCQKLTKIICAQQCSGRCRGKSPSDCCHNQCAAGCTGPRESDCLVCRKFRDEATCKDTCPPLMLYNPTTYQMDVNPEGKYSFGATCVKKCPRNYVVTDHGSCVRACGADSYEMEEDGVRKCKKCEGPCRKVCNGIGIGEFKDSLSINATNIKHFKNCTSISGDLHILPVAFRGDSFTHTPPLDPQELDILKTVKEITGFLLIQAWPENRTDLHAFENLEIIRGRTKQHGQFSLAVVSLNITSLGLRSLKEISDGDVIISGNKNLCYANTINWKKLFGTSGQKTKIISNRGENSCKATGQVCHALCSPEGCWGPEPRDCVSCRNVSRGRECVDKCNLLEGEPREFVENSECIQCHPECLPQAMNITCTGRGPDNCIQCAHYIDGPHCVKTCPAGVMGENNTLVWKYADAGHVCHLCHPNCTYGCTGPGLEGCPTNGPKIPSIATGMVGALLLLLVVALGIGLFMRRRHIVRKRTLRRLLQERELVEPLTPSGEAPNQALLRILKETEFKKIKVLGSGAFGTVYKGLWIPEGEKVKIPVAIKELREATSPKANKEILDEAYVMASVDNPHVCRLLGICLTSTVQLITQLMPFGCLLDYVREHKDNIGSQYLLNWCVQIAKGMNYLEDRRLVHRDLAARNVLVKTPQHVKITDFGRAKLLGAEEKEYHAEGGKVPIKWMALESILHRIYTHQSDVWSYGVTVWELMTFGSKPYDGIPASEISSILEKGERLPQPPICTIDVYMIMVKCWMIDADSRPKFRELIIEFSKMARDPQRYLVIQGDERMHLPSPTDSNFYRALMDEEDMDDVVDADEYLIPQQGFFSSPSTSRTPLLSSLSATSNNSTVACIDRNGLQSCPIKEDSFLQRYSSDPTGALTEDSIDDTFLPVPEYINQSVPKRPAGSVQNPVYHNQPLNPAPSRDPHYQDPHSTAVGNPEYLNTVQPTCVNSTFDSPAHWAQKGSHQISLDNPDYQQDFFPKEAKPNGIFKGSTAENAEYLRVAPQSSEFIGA

[7] = test system: Epidermal growth factor receptor (Homo sapiens), P00533 [L858R]; conditions: at 1 µM
[8] = test system: Epidermal growth factor receptor (Homo sapiens), P00533 [L861Q]; conditions: at 0.1 µM
[9] = test system: Epidermal growth factor receptor (Homo sapiens), P00533 [L861Q]; conditions: at 1 µM
[10] = test system: Epidermal growth factor receptor (Homo sapiens), P00533 [T790M]; conditions: at 0.1 µM
Epidermal growth factor receptor (Homo sapiens), P00533 [T790M], sequence (P00533 whole entry T790M): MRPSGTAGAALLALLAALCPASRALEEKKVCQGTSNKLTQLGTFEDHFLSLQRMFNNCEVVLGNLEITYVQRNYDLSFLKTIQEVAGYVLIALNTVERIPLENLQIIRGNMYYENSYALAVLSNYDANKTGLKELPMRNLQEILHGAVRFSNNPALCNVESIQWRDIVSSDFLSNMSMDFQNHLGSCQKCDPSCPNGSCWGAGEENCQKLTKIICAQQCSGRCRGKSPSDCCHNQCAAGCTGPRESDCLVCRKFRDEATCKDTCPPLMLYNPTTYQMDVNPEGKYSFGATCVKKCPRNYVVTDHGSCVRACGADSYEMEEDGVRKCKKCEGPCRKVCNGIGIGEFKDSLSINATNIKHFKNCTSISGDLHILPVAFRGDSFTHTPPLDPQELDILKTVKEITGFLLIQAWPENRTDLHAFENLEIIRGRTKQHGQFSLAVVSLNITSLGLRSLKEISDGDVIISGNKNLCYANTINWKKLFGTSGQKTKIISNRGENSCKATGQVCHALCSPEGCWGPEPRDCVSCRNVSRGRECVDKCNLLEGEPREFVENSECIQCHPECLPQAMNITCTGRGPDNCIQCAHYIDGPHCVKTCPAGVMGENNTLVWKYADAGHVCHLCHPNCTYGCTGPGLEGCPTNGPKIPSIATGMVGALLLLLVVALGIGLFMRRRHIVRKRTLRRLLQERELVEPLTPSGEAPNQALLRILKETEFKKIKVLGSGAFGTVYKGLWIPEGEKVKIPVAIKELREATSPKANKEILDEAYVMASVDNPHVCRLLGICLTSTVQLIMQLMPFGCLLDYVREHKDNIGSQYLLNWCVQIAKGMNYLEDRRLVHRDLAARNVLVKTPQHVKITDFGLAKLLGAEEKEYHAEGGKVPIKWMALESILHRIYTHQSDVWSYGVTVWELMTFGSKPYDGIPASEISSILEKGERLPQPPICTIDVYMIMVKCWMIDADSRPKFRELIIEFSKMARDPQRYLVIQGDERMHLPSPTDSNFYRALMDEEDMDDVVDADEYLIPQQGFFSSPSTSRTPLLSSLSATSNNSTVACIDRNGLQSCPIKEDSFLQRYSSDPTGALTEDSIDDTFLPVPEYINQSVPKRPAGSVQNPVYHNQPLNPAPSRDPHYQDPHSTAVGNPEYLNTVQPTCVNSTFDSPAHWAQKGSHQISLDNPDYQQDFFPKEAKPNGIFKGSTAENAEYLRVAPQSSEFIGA

Tyrosine-protein kinase CSK (Homo sapiens), sequence (P41240 2-450 limits assumed): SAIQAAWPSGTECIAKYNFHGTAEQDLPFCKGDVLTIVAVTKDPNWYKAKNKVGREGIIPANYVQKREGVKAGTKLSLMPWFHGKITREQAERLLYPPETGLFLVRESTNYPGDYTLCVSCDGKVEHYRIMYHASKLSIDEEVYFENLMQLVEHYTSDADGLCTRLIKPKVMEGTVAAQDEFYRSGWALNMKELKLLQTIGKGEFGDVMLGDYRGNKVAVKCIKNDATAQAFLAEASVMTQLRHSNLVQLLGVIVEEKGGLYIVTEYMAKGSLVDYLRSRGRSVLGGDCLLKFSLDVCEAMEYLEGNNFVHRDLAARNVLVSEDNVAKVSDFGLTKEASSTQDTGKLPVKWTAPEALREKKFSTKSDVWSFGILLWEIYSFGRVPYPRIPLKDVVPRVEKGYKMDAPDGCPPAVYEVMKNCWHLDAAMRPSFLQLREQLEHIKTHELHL

Row | Structure (SMILES) | inhibition [1] | inhibition [2] | inhibition [3] | inhibition [4] | inhibition [5] | inhibition [6] | inhibition [7] | inhibition [8] | inhibition [9] | inhibition [10]
1 | COc1ccc2ncn(-c3cc(O[C@H](C)c4ccccc4C(F)(F)F)c(C(N)=O)s3)c2c1 | -2.18% | -0.82% | -2.22% | 0.37% | 2.93% | -1.19% | 1.03% | -0.87% | 0.54% | -1.45%
2 | N#Cc1cccc(Nc2ncc(-c3ccccc3)o2)c1 | 5.14% | 2.3% | 2.59% | -0.19% | 2.05% | 2.09% | 2.9% | 3.59% | 2.98% | 1.65%
3 | CNC(=O)c1cncc(/C=C/c2ccccc2C)c1 | 9.89% | 0.33% | 5.42% | 1.22% | 3.62% | 4.66% | 11.7% | 3.44% | 5.67% | 1.07%
4 | Cc1cc(O)cc(C)c1/C=C/c1cncc(C(=O)OC(C)(C)C)c1 | 32.9% | 1.51% | 2.49% | 1.62% | 5.14% | 3.7% | 17% | 2.25% | 4.72% | 0.92%
5 | NS(=O)(=O)c1ccc(N/N=C2\C(=O)Nc3ccc(C(=O)NCc4ccncc4)cc32)cc1 | 7.78% | -0.45% | 3.57% | -0.63% | 5.5% | 6.1% | 4.21% | 4.5% | 4.52% | 2.35%
6 | CS(=O)(=O)CCNCc1ccc(-c2ccc3ncnc(Nc4ccc(OCc5ccccc5)cc4)c3c2)o1 | 9.28% | 1.74% | 2.07% | 83.8% | 94.1% | 31.4% | 71.2% | 33% | 55.7% | 4.15%
7 | c1cnn2ncc(-c3ccnc(NCCCN4CCOCC4)n3)c2c1 | 1.9% | 2.03% | 1.44% | -0.42% | 0.23% | 3.41% | 1.28% | 1.28% | 0.79% | 0.73%
8 | Nc1nccc(-c2c(-c3ccc(F)cc3)ncn2C2CCNCC2)n1 | -3.76% and 3.13% | -1.68% and 1.35% | 0.32% | -0.4% and 2.01% | 5.66% and 6.46% | -0.59% and 2.85% | 6.1% and 10.9% | -3.23% and 1.91% | 1.42% and 4.42% | -2.84% and -2.65%
9 | CN1CCN(Cc2ccc(-c3cc4ncnc(Nc5ccc(OCc6cccc(F)c6)c(Cl)c5)c4s3)o2)CC1 | 12.6% and 17.7% | 1.16% and 0.39% | 1.23% and -0.86% | – | – | – | – | – | – | –
10 | CCS(=O)(=O)c1ccc(OC)c(Nc2ncc(-c3cccc(C(C)=O)c3)o2)c1 | 10.1% | 3.31% | 17.9% | 4.92% | 9.23% | 5.11% | 16.6% | 5.35% | 5.8% | 1.86%
11 | COc1c(C(N)=O)cc(-c2ccc(Cl)cc2)cc1-c1ccc(S(N)(=O)=O)cc1 | 4.45% | 1.62% | 2.64% | 1.55% | 2.79% | 2.2% | 8.48% | 2.27% | 5.74% | 1.41%
12 | Nc1ncnc2occ(-c3ccc(NC(=O)Nc4cc(C(F)(F)F)ccc4F)cc3)c12 | 41% and 18.6% | 46.1% and 33.6% | 80% and 79.7% | 1.05% and 12.5% | 5.41% and 15.6% | 2.23% and 3.14% | 1.42% and 3.22% | 3.11% and 1.25% | 1.69% and 1.44% | 1.74% and 0.3%
13 | CCn1c(-c2nonc2N)nc2cncc(C(=O)NCCNC)c21 | 4.95% | 1.54% | 2.38% | 0.28% | 5.41% | 4.66% | 6.79% | 4.01% | 2.21% | 2.41%
14 | CS(=O)(=O)Nc1ccc(-c2cc(-c3ccccc3)cc(C(N)=O)c2N)cc1 | 1.29% | -0.17% | 1.14% | 11.5% | 17.2% | 1.51% | 1.89% | 0.77% | 5.17% | -0.83%
15 | Cc1c2ccc(N(C)c3ccnc(Nc4cccc(S(N)(=O)=O)c4)n3)cc2nn1C | 19% | 11.4% | 65% | -3.87% | 0.64% | 3.16% | 11.9% | 5.08% | 3.69% | 3.44%
16 | CS(=O)(=O)CCNCc1ccc(-c2ccc3ncnc(Nc4ccc(OCc5cccc(C(F)(F)F)c5)cc4)c3c2)o1 | 3.02% | 0.91% | 2.9% | 15.5% | 58.8% | 6.17% | 26.7% | 14.4% | 34.4% | 0.24%

Row | Structure (SMILES) | inhibition [1] | inhibition [2] | inhibition [3] | inhibition [4] | inhibition [5] | inhibition [6] | inhibition [7] | inhibition [8] | inhibition [9] | inhibition [10]
17 | O=C1Nc2ccccc2/C1=C1\CCc2cc(O)ccc21 | 4.47% | 2.06% | 3.76% | 0.24% | 1.05% | 1.94% | 2.87% | 2.16% | -0.57% | 1.76%
18 | COc1cc2c(cc1Nc1nc(Nc3cccc(F)c3C(N)=O)c3cc[nH]c3n1)N(C(=O)CN1CCN(C(C)C)CC1)CC2 | -3.02% | -1.78% | -0.55% | 2.48% | 17.1% | -0.57% | 15.1% | 1.65% | 13.7% | 2.59%
19 | COc1ccc(-c2nn3ncccc3c2-c2ccnc(Nc3ccc(F)c(F)c3)n2)cc1 | 8.37% | 4.41% | 34.7% | 1.6% | 9.46% | 3.72% | 21.4% | 3.55% | 10.2% | 3.23%
20 | N#Cc1ccc2c(-c3ccnc(NC4CC4)n3)c(-c3ccc(F)cc3)nn2c1 | 3.45% | 4.32% | 15.8% | 1.52% | 13.8% | 5.89% | 41.3% | 1.64% | 12.9% | -0.38%
21 | COc1cc(N2CCN(C(C)C)CC2)ccc1Nc1nc(Nc2cccc3ncccc23)c2cc[nH]c2n1 | -2.41% | 4.81% | 8.24% | 1.36% | 2.64% | -1.25% | 3.3% | -0.92% | 0.99% | -1.02%
22 | CCN1CCC(C(=O)Nc2n[nH]c3nnc(-c4cccc(F)c4F)cc23)CC1 | -0.26% | 1.13% | 1.17% | 1.21% | 2.27% | -0.75% | 1.38% | -0.05% | -0.76% | -1.59%
23 | COc1cc(Nc2ncc(-c3ccccc3)o2)cc(OC)c1 | 4.79% | 4.48% | 7.93% | 3.35% | 5.26% | 0.1% | 1.99% | 3.52% | 5.17% | 1.76%
24 | NC(=O)c1ccc2c(-c3ccnc(NCCCO)n3)c(-c3ccc(F)cc3)nn2c1 | 7.7% | 4.1% | 22.4% | 1.88% | 17.3% | 10.1% | 50.6% | 4.58% | 16.6% | 2.86%
25 | CN1CCC(C(=O)Nc2n[nH]c3nc(-c4ccc(O)cc4)c(Br)cc23)CC1 | 7.63% and 4.28% | -0.34% and 1.94% | 0.35% and 3.34% | -1.4% and 2.45% | -1.83% and 5.5% | 3.81% and 2.33% | 5.88% and 4.98% | 2.69% and 0.43% | 2.01% and 1.22% | 2.13% and 0.11%
26 | CS(=O)(=O)CCNCc1ccoc1-c1ccc2ncnc(Nc3ccc(OCc4ccccc4)cc3)c2c1 | 4.64% | 5.97% | 7.08% | 66.8% | 86.2% | 14.5% | 51.2% | 25.4% | 42.1% | 0.03%
27 | Nc1nonc1-c1nc2cnccc2n1C1CC1 | 2.08% and 1.45% | 1.46% and 1.25% | 2.24% and 0.96% | 1.3% and -3.46% | 4.4% and -3.77% | 1.41% and 2.54% | 0.67% and 3.32% | 4% and 2.76% | -0.36% and -1.27% | 1.58% and 0.88%
28 | OCCCNc1nccc(-c2c(-c3ccc(F)cc3)nn3cc(C(F)(F)F)ccc23)n1 | 1.58% | 3.25% | 19.3% | 0.97% | 9.16% | 5.62% | 24.6% | 2.61% | 6.62% | 0.96%
29 | Fc1ccc(Nc2nccc(-c3c(-c4ccc(C(F)(F)F)cc4)nn4ncccc34)n2)cc1F | 0.02% | 0.84% | 1.01% | -6.64% | 2.88% | 4.49% | 2.96% | 2.39% | -0.05% | 2.44%
30 | Cc1ccc(-c2cc3c(NC(=O)C4CC4)ncnc3o2)cc1 | 2.78% | 0.26% | 1.45% | 3.75% | 8.67% | 3.53% | 2.75% | 2.3% | 4.69% | 1.98%
31 | CC1(C)CC(n2cnc(-c3ccc(F)cc3)c2-c2ccnc(N)n2)CC(C)(C)N1 | -2.23% | 1.3% | -0.87% | 0.38% | -0.12% | -1.07% | 0.2% | -0.41% | -1% | -0.77%
